Screening results (PubChem BioAssay)
G9a block – qHTS Assay for Inhibitors of Histone Lysine Methyltransferase G9a | Histone-lysine N-methyltransferase EHMT2 (Homo sapiens), Q96KQ7 | G9a H3K9 monomethylation, AlphaScreen, 2 h | Potency, µM (doses to about 102 µM), without a hit: at the top dose activity, negative = inhibition, hits mostly inhibitors | 350,000 compounds, 8.8% hits | AID 504332, 2011; also: potency is read from the fitted curve at half-maximal effect; % is scaled to controls: 0 for no effect and ±100 for the full control effect; nearly all actives have a fitted effect of over 75% in size
Target sequence (Q96KQ7 913-1193 limits assumed): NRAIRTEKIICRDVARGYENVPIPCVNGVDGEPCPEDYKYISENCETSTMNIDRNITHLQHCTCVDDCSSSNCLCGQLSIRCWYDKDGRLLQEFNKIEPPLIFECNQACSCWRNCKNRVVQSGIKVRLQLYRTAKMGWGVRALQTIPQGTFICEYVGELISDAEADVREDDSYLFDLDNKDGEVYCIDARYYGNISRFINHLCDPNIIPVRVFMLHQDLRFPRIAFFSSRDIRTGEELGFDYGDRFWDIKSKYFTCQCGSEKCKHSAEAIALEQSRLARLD
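AlphaScreen read-out: biotin-H3K9 peptide (500 nM) methylation by 20 nM enzyme with 20 uM SAM, 2 h at room temperature after 15 min compound preincubation; anti-monomethyl H3K9 antibody plus donor/acceptor beads, 10 min dark.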
HP1b binding inh – HTS for Inhibitors of HP1-beta Chromodomain Interactions with Methylated Histone Tails; Chromobox protein homolog 1 (Homo sapiens), P83916; AlphaScreen HP1-beta / biotin-H3K9me3 peptide binding; Potency, µM (doses to about 114 µM), inactives show at the highest dose activity change, negative = inhibition, hits mostly inhibitors; 390,000 compounds, 0.56% hits; AID 540317, 2011; also: potency is read from the fitted curve at half-maximal effect; nearly all actives have a fitted effect of over 70% in size
Target sequence (P83916 whole entry, looked up): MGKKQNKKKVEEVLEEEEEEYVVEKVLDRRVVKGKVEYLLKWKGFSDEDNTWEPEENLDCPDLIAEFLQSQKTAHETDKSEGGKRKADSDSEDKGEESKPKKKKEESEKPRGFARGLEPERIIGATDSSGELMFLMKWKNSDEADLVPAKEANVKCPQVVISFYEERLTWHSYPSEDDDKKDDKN
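HP1-beta protein (50 nM final) preincubated 30 min at room temperature with biotinylated H3(1-18)K9me3 peptide (50 nM) in PBS pH 7.4, 0.01% Tween-20, then compound added for 30 min. AlphaScreen streptavidin donor/nickel chelate acceptor beads (10 ug/mL final), 30 min dark, luminescence read.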
JMJD2A Tudor – qHTS Assay for Inhibitors of JMJD2A-Tudor Domain; Potency, µM (series often up to 114 µM), for inactives: at the top dose activity change, negative = inhibition, most hits filed as inhibitors; AlphaScreen JMJD2A-Tudor / H3K4me3 peptide binding; 390,000 compounds, 4.4% hits; also: potency is read from the fitted curve at half-maximal effect; % is scaled to controls: 0 for no effect and ±100 for the full control effect; nearly all actives have a fitted effect of over 50% in size
CtBP-E1A inh – qHTS Assay for Inhibitors of the CtBP/E1A Interaction; activity change, % (concentration not given with the values); AlphaScreen GST-E1A/His-CtBP binding, 1536-well; stronger effect = lower value; CtBP / adenovirus E1A interaction (AlphaScreen); AID 651724, 2012; 340,000 compounds, 0.49% hits; in the data active = activity change below about -65%; inconclusive = mostly about -30% to -63%; also: % is scaled to controls: 0 for no effect and ±100 for the full control effect
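In 5 uL wells, 23 nL compound meets equimolar GST-E1A and His-CtBP (5X stock 125 nM each) for 2 h, 37 °C. Beads (5X, 50 ug/mL) then 1 h, 37 °C, dark.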
Six1-Eya2 inh – qHTS Assay for Inhibitors of the Six1/Eya2 Interaction; Homeobox protein SIX1 (Homo sapiens) + Protein phosphatase EYA2 (Homo sapiens), …; AlphaScreen GST-Six1/His-Eya2 binding, biochemical; stronger effect = lower value; activity change, % (no concentration beside the values); 360,000 compounds, 0.56% hits; in the data active = activity change below about -65%; inconclusive = mostly about -30% to -63%; also: % is scaled to controls: 0 for no effect and ±100 for the full control effect
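AlphaScreen luminescence read after one hour at 37 °C in darkness. Pin-transferred compounds met GST-Six1 and His-Eya2 protein (5X stock 250 nM/500 nM) plus glutathione donor and Ni-chelate acceptor beads (5X, 50 ug/mL).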
BAZ2B inh – qHTS Assay for Inhibitors of BAZ2B. Bromodomain adjacent to zinc finger domain protein 2B (Homo sapiens), Q9UIF8. AlphaScreen BAZ2B-H3K14Ac peptide displacement. Potency, µM (doses to about 114 µM), inactives show at the highest dose activity change, negative = inhibition, hits mostly inhibitors. 360,000 compounds, 4.4% hits; also: potency is read from the fitted curve at half-maximal effect; % is scaled to controls: 0 for no effect and ±100 for the full control effect; nearly all actives have a fitted effect of over 60% in size
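AlphaScreen luminescence quantifies BAZ2B engagement of H3K14Ac peptide; the protein and biotinylated peptide are both at 50 nM final, buffer PBS pH 7.4 with 0.01% Tween-20, all steps at room temperature.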
An asterisk follows results filed as active; [ ] = remark or other dose. Only some compounds are listed: those with a hit (about 10% of all), similar ones and a draw of the others. Unless noted, calls follow the shape of the dose curve; as a rule, active = well fitted inhibition curve with a large enough effect; inconclusive = small, poorly fitted or top-dose-only effect; inactive = no such curve, though single readings can be large or run the other way.

Results for Nc1ccc(Br)cc1 ?
HP1b binding inh: 3.6%; JMJD2A Tudor: -9.4%; CtBP-E1A inh: 0.0; Six1-Eya2 inh: 5.1

How did C=CCN1CC[C@]23c4c5ccc(O)c4OC2[C@H](O)CC[C@@]3(O)[C@H]1C5 (some centres not stated) do in these assays?
HP1b binding inh: 16.6%; JMJD2A Tudor: -12.4%; CtBP-E1A inh: 3.0; Six1-Eya2 inh: 1.4

How did COc1ccc(N2C(=O)CC(N3CCC(n4c(=O)[nH]c5ccccc54)CC3)C2=O)cc1 (configuration not stated) do in these assays?
G9a block: 39.8µM*; HP1b binding inh: 56.1%; JMJD2A Tudor: -5.8%; CtBP-E1A inh: 4.4; Six1-Eya2 inh: -2.8; BAZ2B inh: 3.0%

Results for CCCCC/C=C\C/C=C\C/C=C\C/C=C\CCCC(=O)Nc1ccc(O)cc1C ?
G9a block: 3.7%[59 µM]

How did CC1OC(C[N+](C)(C)C)CC1O (configuration not stated) do in these assays?
G9a block: 1.9%[59 µM]; HP1b binding inh: 17.1%; JMJD2A Tudor: -8.3%; CtBP-E1A inh: 2.1; Six1-Eya2 inh: 1.9; BAZ2B inh: 13.6%

How did COc1ccc2c(c1OC)C(=O)OC2c1c(O)n(Cc2ccc(F)cc2)c(=O)[nH]c1=O (configuration not stated) do in these assays?
G9a block: -48.2%[12.7 µM]; HP1b binding inh: 21.2%; JMJD2A Tudor: 79.4µM*; CtBP-E1A inh: -10.9; Six1-Eya2 inh: -6.7; BAZ2B inh: inconclusive

What do the screens show for `CCN(CC)C(=O)c1ccc(NC(=O)c2cccc(C(F)(F)F)c2)cc1`?
G9a block: 15.1%; HP1b binding inh: 39.7%; JMJD2A Tudor: -2.1%; CtBP-E1A inh: 0.0; Six1-Eya2 inh: 2.0; BAZ2B inh: -1.6%

What do the screens show for `Cc1cccc(C(=O)NC(Oc2ccccc2)C(Cl)(Cl)Cl)c1` (configuration not stated)?
G9a block: 3.5%[59 µM]; HP1b binding inh: -0.1%; JMJD2A Tudor: 39.8µM*; CtBP-E1A inh: -3.3; Six1-Eya2 inh: 11.7; BAZ2B inh: 10.3%

How did Cc1cccc(Cn2c(SCc3ccc(C(=O)NC4CCCCC4)cc3)nc3cccnc32)c1 do in these assays?
G9a block: inconclusive; HP1b binding inh: -2.7%; JMJD2A Tudor: -21.1%; BAZ2B inh: -8.5%

How did Cn1c(=O)oc2cc(S(=O)(=O)N3CCC(C(=O)N4CC=C(c5ccccc5)CC4)CC3)ccc21 do in these assays?
G9a block: 50.1µM*; HP1b binding inh: 34.3%; JMJD2A Tudor: -15.2%; CtBP-E1A inh: -25.0; Six1-Eya2 inh: -0.2; BAZ2B inh: -3.0%

What do the screens show for `O=C1NC(=O)C(=Cc2ccc(Oc3ccc([N+](=O)[O-])cc3)cc2)C(=O)N1`?
G9a block: 35.5µM*; HP1b binding inh: -6.0%; JMJD2A Tudor: 56.2µM*; CtBP-E1A inh: 1.5; Six1-Eya2 inh: -9.1; BAZ2B inh: -35.1%

How did CN1CC[C@@]2(C)c3cc(O)ccc3N(C)C12 (some centres not stated) do in these assays?
G9a block: 9.47µM*

What do the screens show for `O=c1[nH]c2ccccc2n1C1CCN(CCCC(c2ccc(F)cc2)c2ccc(F)cc2)CC1`?
G9a block: 25.8%[12.7 µM]; HP1b binding inh: inconclusive; JMJD2A Tudor: 39.8µM*; CtBP-E1A inh: -20.3; Six1-Eya2 inh: -3.6; BAZ2B inh: inconclusive

How did CCCCCCCSc1cc(OC)c(CCN(C)C)cc1OC do in these assays?
G9a block: inconclusive; HP1b binding inh: inconclusive; JMJD2A Tudor: 35.5µM*; CtBP-E1A inh: -5.3; Six1-Eya2 inh: inconclusive; BAZ2B inh: 25.1µM*

How did CN(CC(=O)Nc1cccc(F)c1)CC(=O)Nc1cccc(S(=O)(=O)N(C)c2ccccc2)c1 do in these assays?
HP1b binding inh: 39.8µM*; JMJD2A Tudor: 0.891µM*; CtBP-E1A inh: -3.3; Six1-Eya2 inh: -1.7

Results for COc1cccc(N2C(=O)/C(=C/c3ccc(C)o3)C(=O)NC2=S)c1 ?
G9a block: 4.47µM*; HP1b binding inh: inconclusive; JMJD2A Tudor: 22.4µM*; Six1-Eya2 inh: -18.4; BAZ2B inh: 50.1µM*

Results for COc1cc(C(=O)N/N=C/c2ccc(OC(=O)N3CCOCC3)cc2)cc(OC)c1OC ?
G9a block: inconclusive; HP1b binding inh: 6.9%; JMJD2A Tudor: -18.3%; Six1-Eya2 inh: 4.9; BAZ2B inh: -0.9%

What do the screens show for `CCC(C)N1C(=O)/C(=C\c2cc3c4c(c2)CCCN4CCC3)C(=O)NC1=S` (configuration not stated)?
G9a block: 44.7µM*; HP1b binding inh: inconclusive; JMJD2A Tudor: 14.1µM*; CtBP-E1A inh: -0.6; Six1-Eya2 inh: -12.8; BAZ2B inh: inconclusive

Results for CCOC(=O)C1(CCOc2ccccc2)CCN(Cc2cnc(SC)nc2)CC1 ?
G9a block: 50.1µM*; HP1b binding inh: 63.6%; JMJD2A Tudor: -0.3%; CtBP-E1A inh: 2.9; Six1-Eya2 inh: -6.6; BAZ2B inh: inconclusive

Results for Cc1[nH]c2ccc(O)cc2c1CCN ?
G9a block: 3.55µM*; HP1b binding inh: -17.6%; JMJD2A Tudor: inconclusive; CtBP-E1A inh: -4.5; Six1-Eya2 inh: -0.7; BAZ2B inh: -37.9%

What do the screens show for `S=c1[nH]c2ccccc2[nH]1`?
G9a block: 12.6µM*; HP1b binding inh: -5.3%; JMJD2A Tudor: inconclusive; CtBP-E1A inh: 9.1; Six1-Eya2 inh: 3.2; BAZ2B inh: -11.7%

Results for CCOC(OCC)P(=O)(O)CCCN ?
G9a block: 34.8%[59 µM]

What do the screens show for `COc1ccc(C2SCC(=O)Nc3c2c(=O)[nH]n3C2CCCCCC2)cc1` (configuration not stated)?
G9a block: 70.8µM*; HP1b binding inh: 26.4%; JMJD2A Tudor: -15.3%; CtBP-E1A inh: 3.1; Six1-Eya2 inh: 0.0; BAZ2B inh: 14.2%

Results for COc1ccc(NC(=S)NC(NC(=O)CF)C(Cl)(Cl)Cl)c([N+](=O)[O-])c1 (configuration not stated) ?
G9a block: 10µM*; HP1b binding inh: 15.3%; JMJD2A Tudor: 2.8%; CtBP-E1A inh: 7.0; Six1-Eya2 inh: -22.8; BAZ2B inh: inconclusive

How did CCCN1CCC[C@@H]2Cc3cn[nH]c3C[C@H]21 do in these assays?
G9a block: -2.6%[59 µM]

How did COc1ccc(CCNC(=O)CCS(=O)(=O)c2ccc3c(c2)oc(=O)n3C)cc1OC do in these assays?
G9a block: 63.9%; HP1b binding inh: 64.0%; JMJD2A Tudor: -9.2%; CtBP-E1A inh: 5.5; Six1-Eya2 inh: 0.0; BAZ2B inh: -16.7%
